Assay results published in PubChem BioAssay AID1159580 (chemical genetic matrix, 2015).
The campaign covered roughly 5,500 compounds. About 2,000 (36%) were called active. Another 18% or so got no clear call; they are omitted. Cut-off read from the data, not from the text of the source: active = normalized growth mostly below about 0.91 (no sharp cut-off); inconclusive = no clear call, values can overlap the other calls; inactive = mostly above about 0.92. The list shows a part of the results.

Test: chemical genetic growth profiling, strain panel (AID 1159580);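 note: tested at 20 µM; growth read once vehicle control cultures reached saturation at 30 °C; 1 = growth at the plate median or of vehicle wells; lower values mean less growth of the strain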
Conditions: S. cerevisiae deletion strains, growth OD

Measured: normalized growth

CCCCN1CCC(n2c(=O)[nH]c3ccccc32)CC1
inactive: locus YAL040C, strain CLN3, hits give low values 1.01 | locus YCL061C, strain MRC1 (second series), hits give low values 1.01 | locus YDR363W, strain ESC2, hits give low values 1.02 | locus YER002W, strain NOP16, hits give low values 0.994 | locus YGR229C, strain SMI1, hits give low values 1.01 | locus YJR075W, strain HOC1, hits give low values 1.02 | locus YMR263W, strain SAP30, hits give low values 1 | locus YNL153C, strain GIM3, hits give low values 0.952 | locus YNL175C, strain NOP13, hits give low values 1.01 | locus YNL197C, strain WHI3, hits give low values 1.03 | locus YNL224C, strain SQS1, hits give low values 0.988 | locus YOR083W, strain WHI5 (second series), hits give low values 1.01
